Most compounds without a hit are left out; they make up all but 5.1% or so of the library.
CRFBP-R2 agonist – CRF-BP/CRF-R2 complex agonism. HEK293 CRF-R2/CRF-BP, calcium dye fluorescence (FLIPR); percent of saturating CRF peptide response. activation, % at 13.2 µM. hit rate 0.46% among 350,000;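 active = activation of at least 50%, plus an integration ratio under a set limit after plate pattern correction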
ANO1 block – mouse TMEM16A channel inhibition, primary screen | Q8BHY3 | hit rate 1.2% among 310,000 | normalized B-score (activity score, 25-100; higher = stronger inhibition) at 10 µM | HEK293 TMEM16A/YFP iodide influx fluorescence, ionomycin;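 active = ratio plate-corrected score three or more library SD toward inhibition, starting fluorescence score within five deviations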;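 note: score derived from kinetic fluorescence span divided by baseline fluorescence per well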
Target sequence (Q8BHY3 whole entry, looked up): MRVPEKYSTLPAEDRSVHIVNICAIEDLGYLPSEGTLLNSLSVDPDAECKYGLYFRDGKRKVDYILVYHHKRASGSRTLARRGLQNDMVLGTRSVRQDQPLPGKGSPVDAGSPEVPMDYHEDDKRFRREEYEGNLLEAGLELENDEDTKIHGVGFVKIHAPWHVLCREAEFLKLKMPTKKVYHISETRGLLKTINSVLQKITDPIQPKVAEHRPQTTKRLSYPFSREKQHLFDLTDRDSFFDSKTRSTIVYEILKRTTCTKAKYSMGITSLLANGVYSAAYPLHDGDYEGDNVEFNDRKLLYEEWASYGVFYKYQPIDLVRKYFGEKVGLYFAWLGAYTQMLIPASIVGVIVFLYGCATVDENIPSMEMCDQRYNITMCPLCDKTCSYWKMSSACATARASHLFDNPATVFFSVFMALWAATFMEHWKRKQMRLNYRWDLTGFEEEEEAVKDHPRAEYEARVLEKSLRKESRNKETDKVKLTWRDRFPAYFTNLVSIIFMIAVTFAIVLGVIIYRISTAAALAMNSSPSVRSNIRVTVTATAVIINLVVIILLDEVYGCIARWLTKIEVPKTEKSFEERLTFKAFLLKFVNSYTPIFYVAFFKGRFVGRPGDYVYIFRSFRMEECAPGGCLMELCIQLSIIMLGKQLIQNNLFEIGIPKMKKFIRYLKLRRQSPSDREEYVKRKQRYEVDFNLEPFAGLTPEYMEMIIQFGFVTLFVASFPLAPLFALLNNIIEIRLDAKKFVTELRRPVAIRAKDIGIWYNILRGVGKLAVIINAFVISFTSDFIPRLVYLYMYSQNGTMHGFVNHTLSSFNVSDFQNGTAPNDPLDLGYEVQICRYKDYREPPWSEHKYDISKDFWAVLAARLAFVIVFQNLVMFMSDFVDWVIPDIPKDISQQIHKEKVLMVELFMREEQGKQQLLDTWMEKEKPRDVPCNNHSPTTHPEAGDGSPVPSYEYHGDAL
TMEM16A act – mouse TMEM16A channel activation, primary screen. B-score at 10 µM. hit rate 0.3% among 340,000. AID 623877. HEK293 TMEM16A/YFP-H148Q/I152L, iodide quench fluorescence; stronger effect = lower value;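 active = fluorescence-ratio B-score plate-corrected deviation score at least 3 library SD below zero, with starting fluorescence score within 5 deviations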;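 note: channel opened by trigger with iodide after compound preincubation; score built on the fluorescence ratio of max minus min over baseline; more negative score means more quench and so TMEM16A activation or potentiation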
MPTP block – blocks calcium-induced mitochondrial swelling; isolated mouse mitochondria, Ca2+ swelling absorbance, 30 min; inhibition, % at 10 µM; hit rate 1.4% among 360,000; AID 602449;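 active = inhibition of 50% or more, scaled per plate between neutral and stimulator controls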
CRFBP-R2 block – antagonists of CRF-binding protein/CRF-R2 receptor complex. HEK293 CRF-R2/CRF-BP, CRF-induced calcium fluorescence. inhibition, % at 11.8 µM. hit rate 0.59% among 350,000;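 active = inhibition of the ligand-induced calcium signal above about 50% at the single tested concentration, limit read from the data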
GRIN3A LBD mod – modulators (binders) of human NR3A ligand-binding domain; Tm shift relative to glycine control, % at 25 µM; AID 1259313; NR3A LBD differential scanning fluorimetry, Tm shift; 0% = protein alone, 100% = glycine-bound protein; hit rate 2.5% among 340,000;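 active = melting temperature shift of at least 10% of the positive control shift, at one fixed dose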
Hits are given with their value.

What do the screens show for `COc1ccccc1C1=CN(Cc2ccccc2)CCC1=O`?
CRFBP-R2 agonist: inactive; TMEM16A act: inactive; MPTP block: inactive; CRFBP-R2 block: inactive; GRIN3A LBD mod: inactive

How did O=C1C=C(c2ccccc2)C(c2ccccc2)C1O (stereo unspecified) do in these assays?
CRFBP-R2 agonist: 77.5; TMEM16A act: inactive; MPTP block: inactive; CRFBP-R2 block: inactive; GRIN3A LBD mod: inactive

What do the screens show for `CC1(C)C[C@@H]2C[C@@](C)(CN2C(=O)c2ccccc2)C1`?
CRFBP-R2 agonist: inactive; ANO1 block: inactive; TMEM16A act: inactive; MPTP block: inactive; CRFBP-R2 block: inactive; GRIN3A LBD mod: inactive

Results for CC(=O)c1cccc(Nc2ccc(-c3ccccc3F)nn2)c1 ?
CRFBP-R2 agonist: inactive; ANO1 block: inactive; TMEM16A act: inactive; MPTP block: inactive; CRFBP-R2 block: inactive; GRIN3A LBD mod: inactive

How did COC(=O)CSc1nn(-c2ccc(F)cc2)c(=S)s1 do in these assays?
CRFBP-R2 agonist: inactive; ANO1 block: inactive; TMEM16A act: inactive; MPTP block: inactive; CRFBP-R2 block: 51.2; GRIN3A LBD mod: inactive

How did CC(=O)c1cccc(NC(=O)Nc2ccc3c(c2)OCO3)c1 do in these assays?
CRFBP-R2 agonist: inactive; ANO1 block: inactive; TMEM16A act: inactive; MPTP block: inactive; CRFBP-R2 block: inactive; GRIN3A LBD mod: 13

How did CCOc1ccc(NC(=O)COc2ccc(C(=O)NC(C)c3ccc(S(N)(=O)=O)cc3)cc2OC)cc1 (stereo unspecified) do in these assays?
CRFBP-R2 agonist: inactive; ANO1 block: inactive; TMEM16A act: inactive; MPTP block: inactive; CRFBP-R2 block: inactive; GRIN3A LBD mod: inactive

Results for CCOC(=O)c1c(NC(=O)CNC2CCCCC2)sc(C)c1C ?
CRFBP-R2 agonist: inactive; ANO1 block: inactive; TMEM16A act: inactive; MPTP block: inactive; CRFBP-R2 block: inactive; GRIN3A LBD mod: 13.4

How did Nc1ccc(C(=O)OCc2csc(-c3ccccc3)n2)cc1[N+](=O)[O-] do in these assays?
CRFBP-R2 agonist: inactive; ANO1 block: inactive; TMEM16A act: inactive; MPTP block: inactive; CRFBP-R2 block: inactive; GRIN3A LBD mod: 29.4

Results for COc1ccc(NC(=O)CSc2nc(N3CCCCC3)nc(N3CCCCC3)n2)cc1 ?
CRFBP-R2 agonist: inactive; ANO1 block: inactive; TMEM16A act: inactive; MPTP block: inactive; CRFBP-R2 block: inactive; GRIN3A LBD mod: 12.7

Results for CCOC(=O)/C(C#N)=C1\Nc2ccccc2N=C1N(CC(C)C)CC(C)C ?
CRFBP-R2 agonist: inactive; ANO1 block: inactive; TMEM16A act: inactive; MPTP block: inactive; CRFBP-R2 block: inactive; GRIN3A LBD mod: inactive

What do the screens show for `CCC(=O)Nc1sc2c(c1C(N)=O)CCN(C(C)=O)C2`?
CRFBP-R2 agonist: inactive; ANO1 block: inactive; TMEM16A act: inactive; MPTP block: inactive; CRFBP-R2 block: inactive; GRIN3A LBD mod: inactive

What do the screens show for `CCC(c1nnnn1CCOC)N1CCN(Cc2ccccc2OC)CC1` (stereo unspecified)?
CRFBP-R2 agonist: inactive; ANO1 block: inactive; MPTP block: inactive; CRFBP-R2 block: inactive; GRIN3A LBD mod: 15

How did CN1CCN(C2CN(Cc3cn(Cc4cccc(C(F)(F)F)c4)nn3)S(=O)(=O)C2)CC1 (stereo unspecified) do in these assays?
MPTP block: inactive

Results for Cc1ccc(NS(=O)(=O)c2cc(NC(=O)c3cc4c(s3)CCCC4)ccc2C)c(C)c1 ?
CRFBP-R2 agonist: inactive; ANO1 block: inactive; TMEM16A act: inactive; MPTP block: inactive; CRFBP-R2 block: inactive; GRIN3A LBD mod: 25

How did N#C/C(=C/c1ccc(N2CCOCC2)o1)C(=O)NC1CCCCC1 do in these assays?
CRFBP-R2 agonist: 50; ANO1 block: inactive; TMEM16A act: inactive; MPTP block: inactive; CRFBP-R2 block: inactive; GRIN3A LBD mod: inactive

What do the screens show for `Cc1ccc(S(=O)(=O)c2c(N)n(NC(=O)c3ccccc3C)c3nc4ccccc4nc23)cc1`?
CRFBP-R2 agonist: inactive; ANO1 block: inactive; TMEM16A act: inactive; MPTP block: inactive; CRFBP-R2 block: inactive; GRIN3A LBD mod: 11

What do the screens show for `O=C(NCc1ccc2c(c1)OCO2)C(=O)NCC1OCCCN1S(=O)(=O)c1cc(F)ccc1F` (stereo unspecified)?
CRFBP-R2 agonist: inactive; ANO1 block: inactive; TMEM16A act: inactive; MPTP block: inactive; CRFBP-R2 block: inactive; GRIN3A LBD mod: 12.6

Results for COc1ccc(C(=O)Nc2ccc(S(=O)(=O)N3CCOCC3)cc2)cc1 ?
CRFBP-R2 agonist: inactive; ANO1 block: inactive; TMEM16A act: inactive; MPTP block: inactive; CRFBP-R2 block: inactive; GRIN3A LBD mod: 27.4

How did CCCCC(CC)C(=O)Oc1ccc(O)c(C(C)(C)C)c1 (stereo unspecified) do in these assays?
CRFBP-R2 agonist: inactive; ANO1 block: 25; TMEM16A act: inactive; MPTP block: inactive; CRFBP-R2 block: inactive; GRIN3A LBD mod: inactive

How did CCCCN(C)C(=O)c1ccc2c(c1)S(=O)(=O)c1ccccc1C2=O do in these assays?
CRFBP-R2 agonist: inactive; ANO1 block: inactive; TMEM16A act: inactive; MPTP block: inactive; CRFBP-R2 block: inactive; GRIN3A LBD mod: inactive

What do the screens show for `CCCCNC(=O)c1onc(CSc2ccccc2)c1C(=O)O`?
CRFBP-R2 agonist: inactive; ANO1 block: inactive; TMEM16A act: inactive; MPTP block: inactive; CRFBP-R2 block: inactive; GRIN3A LBD mod: inactive

How did CC(=O)N1CCN(C(=O)COC(=O)CNC(=O)c2ccccc2C)CC1 do in these assays?
CRFBP-R2 agonist: inactive; ANO1 block: inactive; TMEM16A act: inactive; MPTP block: inactive; CRFBP-R2 block: inactive; GRIN3A LBD mod: inactive

How did O=C(CN(c1cccc(Cl)c1)S(=O)(=O)c1ccc(Cl)cc1)N1CCc2ccccc2C1 do in these assays?
CRFBP-R2 agonist: inactive; ANO1 block: inactive; TMEM16A act: inactive; MPTP block: inactive; CRFBP-R2 block: inactive; GRIN3A LBD mod: 11

Results for COc1cc([N+](=O)[O-])ccc1-c1ccc(/C=N/NC(=O)OC(C)(C)C)o1 ?
CRFBP-R2 agonist: 57.2; ANO1 block: inactive; TMEM16A act: inactive; MPTP block: inactive; CRFBP-R2 block: inactive; GRIN3A LBD mod: inactive

What do the screens show for `COc1ccccc1NC(=O)Cn1nc(Cc2cccnc2)c2ccccc2c1=O`?
CRFBP-R2 agonist: inactive; ANO1 block: inactive; TMEM16A act: inactive; MPTP block: inactive; CRFBP-R2 block: inactive; GRIN3A LBD mod: inactive

How did COc1cccc(CNC(=O)c2cc(S(=O)(=O)N3CCOCC3)ccc2N2CCCC2)c1 do in these assays?
CRFBP-R2 agonist: inactive; TMEM16A act: inactive; MPTP block: inactive; CRFBP-R2 block: inactive; GRIN3A LBD mod: inactive

What do the screens show for `COc1ccc(CO[C@@H]2O[C@H](CO)[C@@H](O)[C@H](O)[C@H]2NC(C)=O)cc1OC`?
CRFBP-R2 agonist: inactive; ANO1 block: inactive; TMEM16A act: inactive; MPTP block: inactive; CRFBP-R2 block: inactive; GRIN3A LBD mod: inactive

Results for N#CCCn1cc(C(=O)Nc2ccc([N+](=O)[O-])cc2)c(-c2cc3ccccc3o2)n1 ?
CRFBP-R2 agonist: inactive; ANO1 block: inactive; TMEM16A act: inactive; MPTP block: inactive; CRFBP-R2 block: inactive; GRIN3A LBD mod: 14

What do the screens show for `COc1cccc(-n2cc(C(=O)NC(C)C)c3ccccc3c2=O)c1`?
CRFBP-R2 agonist: inactive; ANO1 block: inactive; TMEM16A act: inactive; MPTP block: inactive; CRFBP-R2 block: inactive; GRIN3A LBD mod: inactive

What do the screens show for `Cc1nc(Nc2cccc(Cl)c2)c2oc3ccccc3c2n1`?
CRFBP-R2 agonist: inactive; ANO1 block: inactive; TMEM16A act: inactive; MPTP block: inactive; CRFBP-R2 block: inactive; GRIN3A LBD mod: 36
